Data on 15 compounds can be found in PubChem BioAssay (NCATS).

The target of experiment [1] is Lysosomal acid glucosylceramidase (Homo sapiens) (UniProt P04062). In words: Glucocerebrosidase-p2 (AID 348; in the data active means potency below about 10 µM; further: potency means the concentration at half of the fitted maximal effect). The note with it: purified GBA, blue fluorogenic substrate, 40 min. The method, boiled down:
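Normal human glucocerebrosidase (0.2 nM) with blue fluorogenic substrate (80 uM final) in citrate/phosphate pH 5.9 with 10mM sodium taurocholate, 0.01% tween-20; 40 min RT, NaOH/glycine stop; fluorescence Ex 365/Em 440; AC50 from a titration from 0.6 nM upwards.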

A short description of experiment [2]: AP1 Signaling Pathway (AID 357). Further: on the % scale 0 is the no-effect control and ±100 the full control effect. The note with it: ME-180 AP-1-bla reporter, EGF-induced, beta-lactamase ratio, 5 h; at 7.69 µM (top of the series) unless noted. The method, boiled down: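 A ratiometric CCF4 readout (405 nm excitation; 460 and 530 nm emission) quantified AP-1-driven beta-lactamase in ME-180 cells after 5 h with compound and EC50 EGF; AC50 values were derived for activators and inhibitors.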

In experiment [3] the target is Cytochrome P450 1A2 (Homo sapiens) (UniProt P05177). In words: p450-cyp1a2 (AID 410; calls by dose curve; further: potency means the concentration at half of the fitted maximal effect;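 on activity change, negative = inhibition: -100% = full effect of reference inhibitor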). The note with it: recombinant CYP1A2, luciferin-ME demethylation, luminescence; series mostly up to 11.4 µM. In outline: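 Luminescent demethylation readout: Luciferin-ME (100uM, equal to Km) turned over by 20nM CYP1A2 for 60 min at room temperature after NADPH regeneration addition, following 10 min compound preincubation. Normalization used 57 uM furafylline as full inhibition.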

Experiment [4] is described as follows: NFAT Signaling Pathway (AID 444).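 Further: carbachol stimulus at about its EC50 of 1 µM final; on the % scale 0 is the no-effect control and ±100 the full control effect.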 Particulars: Jurkat NFAT-bla M1, carbachol, beta-lactamase ratio, 5 h; at 7.69 µM (top of the series) unless noted. In outline:
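Jurkat cells carrying an NFAT-driven β-lactamase reporter and co-transfected muscarinic M1 receptor were treated with compound plus carbachol (1 uM final, an EC50 level) for 5 h at 37 °C. CCF4 loading followed for 1 h at RT; 460/530 nm ratio gave %activity.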

Experiment [5] is described as follows: Stat Signaling Pathway (AID 446).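 Further: ME-180 cervical cancer cells given 40 pM IL-6 alongside compound; SIE-controlled beta-lactamase reporter measured as 460/530 nm FRET emission ratio; on the % scale 0 is the no-effect control and ±100 the full control effect.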 The note with it: ME-180 (cervical carcinoma) SIE beta-lactamase reporter, IL-6 stimulated, 5 h; at 7.69 µM (top of the series) unless noted. In outline: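 Normalization used AC90 stimulation (300 pM IL-6) and AC90 inhibition (125 nM pan-JAK inhibitor at 40 pM IL-6). The underlying signal is SIE-driven beta-lactamase in ME-180 cells after 5 h IL-6 exposure with compound.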

The target of experiment [6] is Glucocorticoid receptor (Homo sapiens) (UniProt P04150). In words: GR-GFP Redistribution (AID 450;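 active means compounds whose dose series gives a full or clear partial fitted curve of increased nuclear translocation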; further: potency means the concentration at half of the fitted maximal effect). The note with it: U2OS GR-GFP nuclear translocation, laser cytometry, 2 h.
The target is the same in experiment [7]. In words: GR-EFC Redistribution (AID 451; calls by dose curve; further: potency means the concentration at half of the fitted maximal effect). The note with it: CHO-K1 GR-EFC translocation, beta-gal luminescence, 2 h. In outline:
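CHO-K1 cells stably expressing nuclear-localized β-gal enzyme acceptor and GR fused C-terminally to the enzyme donor fragment; ligand-driven nuclear translocation restores β-gal by complementation. Compounds titrated up to 46 uM final, 2 h at 37 °C; luminescence read.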

Experiment [8] deals with Mitogen-activated protein kinase 10 (Mus musculus) (UniProt Q61831). In words: JNK3 AlphaScreen Assay (AID 530).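 Further: kinase came from lysate of stimulated human HepG2 cells; on the % scale 0 is the no-effect control and ±100 the full control effect.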 The note with it: JNK3 lysate, c-Jun phosphorylation; series mostly up to 11.4 µM. In outline: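 Phosphorylation of biotinylated GST-cJun(1-79) at Ser73 is measured by AlphaScreen proximity luminescence. Enzyme is JNK3 in HepG2 lysates activated with interleukin-1beta and tumor necrosis factor alpha; ATP is 10 uM final.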

The target in experiment [9] is 3',5'-cyclic-AMP phosphodiesterase 4B (Homo sapiens) (UniProt Q07343). In words: qHTS Assay for Inhibitors of PDE-IV (AID 607; active means well fitted activation curve with a large enough effect in the main read-out, with a control signal flat, not every such curve was filed as active; further: % of control where 0% means no effect). The note with it: HEK293 ACTOne CNG channel cells, membrane potential fluorescence; series mostly up to 22.9 µM. In outline:
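HEK293 ACTOne cells with CNG channel (1000/well), endogenous PDE4; membrane potential dye, compounds up to 22.9 uM final. Fluorescence Ex 535/Em 590; RO 20-1724 (100 uM final) as reference.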
Background: In qHTS, concentration-response curves come from the screen itself.

In experiment [10] the target is Cytochrome P450 2C19 (Homo sapiens) (UniProt P33261). In words: qHTS Assay for Inhibitors and Substrates of Cytochrome P450 2C19 (AID 899; active means well fitted inhibition curve with a large enough effect; further: nearly all actives have a fitted effect of over 60% in size; further: potency means the concentration at half of the fitted maximal effect). Particulars: recombinant CYP2C19, luciferin-H EGE luminescence; series mostly up to 11.4 µM. The method, boiled down: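 Human CYP2C19 (5nM) with Luciferin-H EGE at 10uM (its KM) in 50mM KPO4 was preincubated with compound for 10 min at 37C. NADPH regeneration started a 60 min 37C reaction. Luciferin was read by luminescence, normalized to 57uM ketoconazole.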

The structures appear in SMILES notation. A number with no mark means an inactive call. Results filed as inconclusive are left out. Calls of active or inactive are those of the source. Unless noted, the call rests on the fitted dose curve; in most records, active means well fitted curve in either direction with a large enough effect (not every such curve was filed as active); inconclusive means small, poorly fitted or top-dose-only effect, or another doubt; inactive means flat fitted curve, though single readings scatter. A value given as a limit tells only on which side of the number the result lay.

Sequence of 3',5'-cyclic-AMP phosphodiesterase 4B (Homo sapiens) (Q07343 whole entry, looked up): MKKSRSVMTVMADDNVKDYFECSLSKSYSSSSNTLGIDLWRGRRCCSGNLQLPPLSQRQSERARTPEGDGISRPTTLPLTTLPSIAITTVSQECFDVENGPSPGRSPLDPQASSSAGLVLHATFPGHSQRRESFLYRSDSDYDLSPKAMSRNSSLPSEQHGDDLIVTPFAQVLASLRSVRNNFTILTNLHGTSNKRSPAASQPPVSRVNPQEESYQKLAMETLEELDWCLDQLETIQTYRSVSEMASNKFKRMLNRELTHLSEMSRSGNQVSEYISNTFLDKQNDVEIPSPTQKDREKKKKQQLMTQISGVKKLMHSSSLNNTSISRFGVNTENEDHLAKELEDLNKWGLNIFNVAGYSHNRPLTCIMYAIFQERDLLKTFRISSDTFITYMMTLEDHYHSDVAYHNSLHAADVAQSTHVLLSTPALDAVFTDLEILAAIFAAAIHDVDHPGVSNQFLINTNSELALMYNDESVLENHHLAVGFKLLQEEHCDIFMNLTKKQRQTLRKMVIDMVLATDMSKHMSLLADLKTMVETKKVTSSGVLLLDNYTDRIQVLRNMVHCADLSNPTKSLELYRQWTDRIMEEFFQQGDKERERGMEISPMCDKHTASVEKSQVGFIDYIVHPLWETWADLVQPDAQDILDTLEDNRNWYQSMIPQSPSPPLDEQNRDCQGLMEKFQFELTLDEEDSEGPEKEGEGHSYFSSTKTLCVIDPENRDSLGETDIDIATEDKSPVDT
Sequence of Cytochrome P450 1A2 (Homo sapiens) (P05177 whole entry, looked up): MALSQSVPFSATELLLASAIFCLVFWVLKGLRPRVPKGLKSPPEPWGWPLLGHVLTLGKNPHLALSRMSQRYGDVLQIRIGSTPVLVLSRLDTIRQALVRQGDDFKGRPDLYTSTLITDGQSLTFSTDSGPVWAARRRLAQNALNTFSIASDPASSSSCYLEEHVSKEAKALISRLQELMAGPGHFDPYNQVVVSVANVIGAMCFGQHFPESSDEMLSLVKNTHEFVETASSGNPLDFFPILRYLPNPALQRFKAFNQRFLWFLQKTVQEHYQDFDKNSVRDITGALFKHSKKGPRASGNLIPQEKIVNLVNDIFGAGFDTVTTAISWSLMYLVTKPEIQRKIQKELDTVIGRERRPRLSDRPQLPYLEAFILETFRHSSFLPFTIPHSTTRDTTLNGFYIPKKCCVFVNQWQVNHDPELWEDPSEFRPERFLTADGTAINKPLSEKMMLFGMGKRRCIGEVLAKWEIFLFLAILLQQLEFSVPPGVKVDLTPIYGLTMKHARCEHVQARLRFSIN
Sequence of Glucocorticoid receptor (Homo sapiens) (P04150 whole entry, looked up): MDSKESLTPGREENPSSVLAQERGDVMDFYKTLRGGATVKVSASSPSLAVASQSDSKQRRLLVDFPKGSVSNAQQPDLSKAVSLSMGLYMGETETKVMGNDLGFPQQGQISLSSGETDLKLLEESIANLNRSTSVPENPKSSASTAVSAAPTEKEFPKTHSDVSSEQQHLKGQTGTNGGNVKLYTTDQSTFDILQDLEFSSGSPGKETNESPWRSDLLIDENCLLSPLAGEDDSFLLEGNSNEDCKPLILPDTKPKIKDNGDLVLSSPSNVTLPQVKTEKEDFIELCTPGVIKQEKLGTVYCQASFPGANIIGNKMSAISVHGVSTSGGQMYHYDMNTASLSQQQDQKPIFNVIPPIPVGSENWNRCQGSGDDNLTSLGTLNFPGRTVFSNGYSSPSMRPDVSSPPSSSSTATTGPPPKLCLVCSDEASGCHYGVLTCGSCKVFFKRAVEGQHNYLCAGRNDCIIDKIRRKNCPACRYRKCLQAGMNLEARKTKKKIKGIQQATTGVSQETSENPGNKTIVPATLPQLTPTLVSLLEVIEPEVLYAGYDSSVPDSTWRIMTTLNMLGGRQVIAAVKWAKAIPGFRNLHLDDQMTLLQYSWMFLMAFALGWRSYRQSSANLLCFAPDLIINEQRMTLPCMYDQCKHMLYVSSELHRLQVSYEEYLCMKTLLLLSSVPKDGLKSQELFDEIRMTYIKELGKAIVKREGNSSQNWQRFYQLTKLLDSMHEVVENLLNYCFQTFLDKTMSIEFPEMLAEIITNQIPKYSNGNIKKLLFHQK
Sequence of Lysosomal acid glucosylceramidase (Homo sapiens) (P04062 whole entry, looked up): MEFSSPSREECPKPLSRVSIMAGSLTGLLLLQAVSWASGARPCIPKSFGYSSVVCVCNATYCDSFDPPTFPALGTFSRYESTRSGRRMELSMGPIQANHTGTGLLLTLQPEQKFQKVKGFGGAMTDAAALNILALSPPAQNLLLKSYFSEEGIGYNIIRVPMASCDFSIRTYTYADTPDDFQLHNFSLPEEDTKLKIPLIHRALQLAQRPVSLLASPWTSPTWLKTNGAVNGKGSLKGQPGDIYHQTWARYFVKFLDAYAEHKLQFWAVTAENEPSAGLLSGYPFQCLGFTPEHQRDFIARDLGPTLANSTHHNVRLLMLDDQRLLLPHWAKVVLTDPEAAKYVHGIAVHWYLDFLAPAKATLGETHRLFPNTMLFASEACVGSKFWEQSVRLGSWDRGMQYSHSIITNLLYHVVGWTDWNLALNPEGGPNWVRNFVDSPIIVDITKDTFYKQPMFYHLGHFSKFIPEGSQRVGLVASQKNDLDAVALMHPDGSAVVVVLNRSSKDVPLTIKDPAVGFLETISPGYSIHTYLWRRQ
Sequence of Cytochrome P450 2C19 (Homo sapiens) (P33261 whole entry, looked up): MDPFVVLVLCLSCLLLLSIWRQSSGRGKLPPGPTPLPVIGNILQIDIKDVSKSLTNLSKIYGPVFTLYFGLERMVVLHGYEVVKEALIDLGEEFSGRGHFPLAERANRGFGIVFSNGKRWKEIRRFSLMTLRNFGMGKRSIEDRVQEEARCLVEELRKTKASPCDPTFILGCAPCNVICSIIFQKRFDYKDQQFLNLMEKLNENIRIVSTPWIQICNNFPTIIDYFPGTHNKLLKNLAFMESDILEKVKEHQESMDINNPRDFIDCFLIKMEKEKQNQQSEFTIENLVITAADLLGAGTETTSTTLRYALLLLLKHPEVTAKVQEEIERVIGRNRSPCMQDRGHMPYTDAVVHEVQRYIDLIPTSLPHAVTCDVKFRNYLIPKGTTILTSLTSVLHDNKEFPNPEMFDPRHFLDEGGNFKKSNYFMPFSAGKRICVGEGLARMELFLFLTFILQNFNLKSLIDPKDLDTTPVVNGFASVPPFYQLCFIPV

On to `O=C(CC1(O)CCCCC1)OC1CCCC1`, for which the Potency in [1] is greater than 11.4 µM; in experiment [6], greater than 46 µM; in experiment [7], greater than 9.22 µM; in [10] it was 1.58 µM (active). For the same compound, the activity change, negative = inhibition was 8.55% in experiment [2] and 16.8% in experiment [4]. Besides, the Potency entry in experiment [3], in experiment [8] and in [9] was “inactive” in each case. The activity, negative = inhibition in experiment [5] was 4.14%.
For the compound `Cn1c(=O)c2c(nc(C(=N)SCC(=O)O)n2C)n(C)c1=O`, the Potency in experiment [1] is greater than 11.4 µM; in experiment [3], 1.26 µM (active); in experiment [6] it was greater than 46 µM; in experiment [7] it was greater than 9.22 µM. Further, the activity change, negative = inhibition in [2] was -5.29%; in experiment [4], 4.58%. Also, the activity, negative = inhibition in experiment [5] was -6.13%. Besides, the Potency result in experiment [8], in experiment [9] and in [10] was “inactive” in each case.
Consider `Cc1ccc(N(Cc2ccccc2)Cc2ccccc2)cc1`, for which the Potency in experiment [1] is greater than 11.4 µM; in experiment [6], greater than 46 µM; in experiment [7], greater than 9.22 µM; in [10] it was 2 µM (active). The activity change, negative = inhibition in experiment [2] was 4.21%; in experiment [3] it was -24.2% [at 2.29 µM]; in experiment [4] it was -17.4%. Also, the activity, negative = inhibition in experiment [5] is 3.16%. Besides, the Potency result in [8] and in experiment [9] was “inactive” each time.
As to `N=C(N)SCCCN`, the Potency in experiment [1] is greater than 11.4 µM; in [3] it was 6.31 µM (active); in [6], greater than 46 µM; in experiment [7], greater than 9.22 µM. For the same compound, the values for the activity change, negative = inhibition in experiment [2] and in [4] were 2.32% and 3.8%, respectively. For the same compound, in [5], the activity, negative = inhibition was 5.52%. Besides, the Potency result in experiment [8], in [9] and in [10] was “inactive” in each case.
For the compound `O=C(CCN1CCCCC1)N1CCc2c([nH]c3ccccc23)[C@H]1c1cccnc1`, the Potency is greater than 11.4 µM in [1], greater than 46 µM in experiment [6] and greater than 9.22 µM in [7]. For the same compound, the activity change, negative = inhibition is 4.71% in experiment [2], -19.7% [at 2.29 µM] in experiment [3] and -15.8% in [4]. For the same compound, the activity, negative = inhibition in experiment [5] was -6.32%. The Potency result in experiment [8], in experiment [9] and in [10] was “inactive” each time.
As to `CN(C)Cc1ccc(C(C)(C)C)cc1-c1cc(C(C)(C)C)ccc1CN(C)C`, the Potency in experiment [1] is greater than 11.4 µM; in experiment [3], 3.98 µM (active); in [6] it was greater than 46 µM; in [7] it was greater than 9.22 µM. The activity change, negative = inhibition is -1.36% in [2] and 6.36% in experiment [4]. In experiment [5], the activity, negative = inhibition is -4.38%. Moreover, the Potency result in [8], in experiment [9] and in [10] was “inactive” in each case.
Regarding `S=c1c2[nH]cnc2ncn1CCSc1ncnc2nc[nH]c12`, the Potency in experiment [1] is greater than 11.4 µM; in experiment [6], greater than 46 µM; in experiment [7], greater than 9.22 µM. Also, the activity change, negative = inhibition was -5.47% in [2] and 23.1% in [4]. The Potency entry in [3], in [8], in experiment [9] and in [10] was “inactive” each time. For the same compound, the activity, negative = inhibition in experiment [5] was 7.7%.
In the case of `CC[C@@H]1CC(=O)N(SC[C@H](N)C(=O)O)C1=O`, the Potency in [1] was greater than 11.4 µM; in experiment [6], greater than 46 µM; in experiment [7], greater than 9.22 µM. The activity change, negative = inhibition is 1.56% in experiment [2] and 12.4% in [4]. For the same compound, the Potency result in experiment [3], in experiment [8], in [9] and in experiment [10] was “inactive” in each case. For the same compound, the activity, negative = inhibition in experiment [5] is 1.84%.
In the case of `CN1CCc2nc(N)nc(-c3nc(N)nc4c3CN(C)CC4)c2C1`, the Potency was greater than 11.4 µM in experiment [1], greater than 46 µM in [6] and greater than 9.22 µM in [7]. The activity change, negative = inhibition was 1.73% in [2], -3.9% [at 2.29 µM] in experiment [3] and 7.63% in experiment [4]. The activity, negative = inhibition in [5] is 4.69%. For the same compound, the Potency result in [8], in experiment [9] and in experiment [10] was “inactive” throughout.
Consider `O=C(SCc1cccc2ccccc12)c1ccc(Cl)cc1`, for which the Potency in [1] is greater than 11.4 µM; in experiment [3], 0.794 µM (active); in [6], greater than 46 µM; in [7] it was greater than 9.22 µM; in experiment [10], 1.58 µM (active). Moreover, the values for the activity change, negative = inhibition in experiment [2] and in experiment [4] were 9.24% and -5.94%, respectively. Moreover, in experiment [5], the activity, negative = inhibition is 7%. Further, the Potency result in experiment [8] and in experiment [9] was “inactive” in each case.
In the case of `Nc1c(S(N)(=O)=O)cc(S(N)(=O)=O)cc1S(N)(=O)=O`, the Potency in experiment [1] was greater than 11.4 µM; in experiment [6] it was greater than 46 µM; in experiment [7], greater than 9.22 µM. Further, the values for the activity change, negative = inhibition in experiment [2] and in experiment [4] were 2.78% and 7.97%, respectively. The Potency result in [3], in [8], in [9] and in experiment [10] was “inactive” throughout. Further, the activity, negative = inhibition in experiment [5] was 1.94%.
Consider `Cc1cn(CC[C@H](N)C(=O)O)c(=O)[nH]c1=O`, for which the Potency was greater than 11.4 µM in experiment [1], greater than 46 µM in experiment [6] and greater than 9.22 µM in [7]. For the same compound, the activity change, negative = inhibition in [2] is 0.888%; in [4] it was -6.68%. Also, the Potency entry in experiment [3], in experiment [8], in experiment [9] and in experiment [10] was “inactive” each time. In [5], the activity, negative = inhibition is 16.3%.
Consider `C[N+](C)(C)c1nc(N)nc2c1ncn2[C@H]1O[C@@H](CO)[C@@H](O)[C@H]1O`, for which the Potency is greater than 11.4 µM in experiment [1], greater than 46 µM in [6] and greater than 9.22 µM in experiment [7]. The activity change, negative = inhibition is 6.27% in experiment [2], -4.9% [at 2.29 µM] in experiment [3] and 2.16% in experiment [4]. In addition, in [5], the activity, negative = inhibition was -3.17%. Also, the Potency entry in [8], in [9] and in experiment [10] was “inactive” in each case.
Consider `Nc1ccc(S(=O)(=O)NCc2nccs2)cc1`, for which the Potency is greater than 11.4 µM in [1], greater than 46 µM in [6], greater than 9.22 µM in experiment [7] and 0.0794 µM (active) in experiment [10]. Besides, the activity change, negative = inhibition in experiment [2] is -6.48%; in experiment [3], -10.5% [at 2.29 µM]; in experiment [4], 7.98%. In addition, in [5], the activity, negative = inhibition was -1.21%. In addition, the Potency result in experiment [8] and in experiment [9] was “inactive” in each case.
`N=c1ccn2c(n1)O[C@H]1[C@@H](OP(=O)(O)O)[C@H](CO)O[C@H]12`: the Potency in [1] is greater than 11.4 µM; in experiment [6] it was greater than 46 µM; in experiment [7], greater than 9.22 µM. For the same compound, the figures for the activity change, negative = inhibition in [2], in experiment [3] and in experiment [4] were 1.47%, -3.1% [at 2.29 µM] and 19.9%, respectively. Moreover, in [5], the activity, negative = inhibition was -1.19%. Further, the Potency entry in experiment [8], in experiment [9] and in experiment [10] was “inactive” throughout.
